{
  "source": "ChEMBL document CHEMBL4513146",
  "about": "“CO-ADD screening of Karazin Kharkiv National University (Ukraine) compounds”",
  "key": {"Klebsiella pneumoniae": {"test_system": "Klebsiella pneumoniae", "conditions": "Concentration 32 ug.mL-1;; ASSAY_TEST Inhibition of Bacterial Growth; detection method Absorption (OD600); MEDIA CAMHB; plate type 384well; NBS; CORNING #3640; time 18 hr"}, "Candida albicans": {"test_system": "Candida albicans", "conditions": "Concentration 32 ug.mL-1; ASSAY_TEST Inhibition of Fungal Growth; detection method Absorption (OD530)"}, "Cryptococcus neoformans": {"test_system": "Cryptococcus neoformans", "conditions": "Concentration 32 ug.mL-1; ASSAY_TEST Inhibition of Fungal Growth; detection method Resazurin; Absorption (OD600-OD570); plate type 384well; NBS; CORNING #3640"}},
  "note": "Results with a measured potency or affinity are listed apart.",
  "data": [
    {"smiles": "CCc1nnc2c(=O)n(CC(=O)Nc3ccc(C#N)cc3)c3ccccc3n12", "values": [
      {"measurement": "Inhibition", "setting": "Klebsiella pneumoniae", "value": 5.17, "unit": "%"},
      {"measurement": "Inhibition", "setting": "Candida albicans", "value": 10.64, "unit": "%"},
      {"measurement": "Inhibition", "setting": "Cryptococcus neoformans", "value": -24.76, "unit": "%"}
    ]},
    {"smiles": "O=c1c2nnc(SCc3ccccc3Cl)n2ccn1-c1ccc(F)c(F)c1", "values": [
      {"measurement": "Inhibition", "setting": "Klebsiella pneumoniae", "value": 8.56, "unit": "%"},
      {"measurement": "Inhibition", "setting": "Candida albicans", "value": 3.72, "unit": "%"},
      {"measurement": "Inhibition", "setting": "Cryptococcus neoformans", "value": -8.25, "unit": "%"}
    ]},
    {"smiles": "O=C(Cn1nc2c3sccc3ncn2c1=O)Nc1ccc2c(c1)OCO2", "values": [
      {"measurement": "Inhibition", "setting": "Klebsiella pneumoniae", "value": -3.23, "unit": "%"},
      {"measurement": "Inhibition", "setting": "Candida albicans", "value": 1.42, "unit": "%"},
      {"measurement": "Inhibition", "setting": "Cryptococcus neoformans", "value": -18.53, "unit": "%"}
    ]},
    {"smiles": "Cc1nnc2ccc(S(=O)(=O)N(Cc3ccccc3)c3cccc(F)c3)cn12", "values": [
      {"measurement": "Inhibition", "setting": "Klebsiella pneumoniae", "value": 4.18, "unit": "%"},
      {"measurement": "Inhibition", "setting": "Candida albicans", "value": 2.53, "unit": "%"},
      {"measurement": "Inhibition", "setting": "Cryptococcus neoformans", "value": -9.94, "unit": "%"}
    ]},
    {"smiles": "COc1ccccc1NC(=O)Cn1nc2c(Oc3ccc(Cl)cc3)nccn2c1=O", "values": [
      {"measurement": "Inhibition", "setting": "Klebsiella pneumoniae", "value": 6.51, "unit": "%"},
      {"measurement": "Inhibition", "setting": "Candida albicans", "value": 22.33, "unit": "%"},
      {"measurement": "Inhibition", "setting": "Cryptococcus neoformans", "value": -8.59, "unit": "%"}
    ]},
    {"smiles": "CCOc1ccc(NC(=O)Cn2nc3c4cc(-c5ccc(C)c(C)c5)nn4ccn3c2=O)cc1", "values": [
      {"measurement": "Inhibition", "setting": "Klebsiella pneumoniae", "value": 8.27, "unit": "%"},
      {"measurement": "Inhibition", "setting": "Candida albicans", "value": 0.04, "unit": "%"},
      {"measurement": "Inhibition", "setting": "Cryptococcus neoformans", "value": -13.03, "unit": "%"}
    ]},
    {"smiles": "Cc1cccc(Oc2nccn3c(=O)n(CC(=O)Nc4cccc(C(F)(F)F)c4)nc23)c1C", "values": [
      {"measurement": "Inhibition", "setting": "Klebsiella pneumoniae", "value": 9.81, "unit": "%"},
      {"measurement": "Inhibition", "setting": "Candida albicans", "value": 16, "unit": "%"},
      {"measurement": "Inhibition", "setting": "Cryptococcus neoformans", "value": -8.68, "unit": "%"}
    ]},
    {"smiles": "COc1cccc(-n2ccn3c(SCc4ccccc4C)nnc3c2=O)c1", "values": [
      {"measurement": "Inhibition", "setting": "Klebsiella pneumoniae", "value": 8.9, "unit": "%"},
      {"measurement": "Inhibition", "setting": "Candida albicans", "value": 2.6, "unit": "%"},
      {"measurement": "Inhibition", "setting": "Cryptococcus neoformans", "value": -11.74, "unit": "%"}
    ]},
    {"smiles": "COc1ccc(NC(=O)Cn2nc3nc(Nc4ccc(F)cc4)ccn3c2=O)cc1Cl", "values": [
      {"measurement": "Inhibition", "setting": "Klebsiella pneumoniae", "value": 7.26, "unit": "%"},
      {"measurement": "Inhibition", "setting": "Candida albicans", "value": 4.14, "unit": "%"},
      {"measurement": "Inhibition", "setting": "Cryptococcus neoformans", "value": -6.17, "unit": "%"}
    ]},
    {"smiles": "Cc1ccc(-c2ccc3nn(CC(=O)Nc4ccc(C(C)C)cc4)c(=O)n3n2)cc1C", "values": [
      {"measurement": "Inhibition", "setting": "Klebsiella pneumoniae", "value": 2.75, "unit": "%"},
      {"measurement": "Inhibition", "setting": "Candida albicans", "value": 3.46, "unit": "%"},
      {"measurement": "Inhibition", "setting": "Cryptococcus neoformans", "value": -11.72, "unit": "%"}
    ]},
    {"smiles": "Cc1nnc2ccc(S(=O)(=O)N(Cc3cccc(F)c3)c3cccc(Cl)c3)cn12", "values": [
      {"measurement": "Inhibition", "setting": "Klebsiella pneumoniae", "value": -2.92, "unit": "%"},
      {"measurement": "Inhibition", "setting": "Candida albicans", "value": -0.21, "unit": "%"},
      {"measurement": "Inhibition", "setting": "Cryptococcus neoformans", "value": -11.05, "unit": "%"}
    ]},
    {"smiles": "COc1ccc(N2CCN(C(=O)Cn3nc4c(Oc5ccc(C)cc5)nccn4c3=O)CC2)cc1", "values": [
      {"measurement": "Inhibition", "setting": "Klebsiella pneumoniae", "value": 7.21, "unit": "%"},
      {"measurement": "Inhibition", "setting": "Candida albicans", "value": 1.27, "unit": "%"},
      {"measurement": "Inhibition", "setting": "Cryptococcus neoformans", "value": -9.68, "unit": "%"}
    ]},
    {"smiles": "CC(C)c1ccc(Oc2nc3ccccc3n3c(=O)n(CC(=O)Nc4ccc5c(c4)OCO5)nc23)cc1", "values": [
      {"measurement": "Inhibition", "setting": "Klebsiella pneumoniae", "value": 7.45, "unit": "%"},
      {"measurement": "Inhibition", "setting": "Candida albicans", "value": 1.68, "unit": "%"},
      {"measurement": "Inhibition", "setting": "Cryptococcus neoformans", "value": -13.49, "unit": "%"}
    ]},
    {"smiles": "O=c1c2sccc2n2c(SCc3cccc(C(F)(F)F)c3)nnc2n1Cc1ccc(F)cc1", "values": [
      {"measurement": "Inhibition", "setting": "Klebsiella pneumoniae", "value": 10.74, "unit": "%"},
      {"measurement": "Inhibition", "setting": "Candida albicans", "value": 2.55, "unit": "%"},
      {"measurement": "Inhibition", "setting": "Cryptococcus neoformans", "value": -25.66, "unit": "%"}
    ]},
    {"smiles": "COc1cccc(-n2ccn3c(SCc4ccccc4Cl)nnc3c2=O)c1", "values": [
      {"measurement": "Inhibition", "setting": "Klebsiella pneumoniae", "value": 8.33, "unit": "%"},
      {"measurement": "Inhibition", "setting": "Candida albicans", "value": 2.81, "unit": "%"},
      {"measurement": "Inhibition", "setting": "Cryptococcus neoformans", "value": -13.51, "unit": "%"}
    ]},
    {"smiles": "Cc1cc(C)cc(NC(=O)Cn2nc3c4cc(-c5ccc(C)c(C)c5)nn4ccn3c2=O)c1", "values": [
      {"measurement": "Inhibition", "setting": "Klebsiella pneumoniae", "value": 6.91, "unit": "%"},
      {"measurement": "Inhibition", "setting": "Candida albicans", "value": 7.8, "unit": "%"},
      {"measurement": "Inhibition", "setting": "Cryptococcus neoformans", "value": -17.96, "unit": "%"}
    ]},
    {"smiles": "O=C(Cn1nc2c3c4c(sc3ncn2c1=O)CCCC4)NCc1ccccc1Cl", "values": [
      {"measurement": "Inhibition", "setting": "Klebsiella pneumoniae", "value": 0.41, "unit": "%"},
      {"measurement": "Inhibition", "setting": "Candida albicans", "value": 2.22, "unit": "%"},
      {"measurement": "Inhibition", "setting": "Cryptococcus neoformans", "value": -5.52, "unit": "%"}
    ]},
    {"smiles": "COc1cccc(CN(c2ccc(Cl)cc2)S(=O)(=O)c2ccc3nncn3c2)c1", "values": [
      {"measurement": "Inhibition", "setting": "Klebsiella pneumoniae", "value": 6.15, "unit": "%"},
      {"measurement": "Inhibition", "setting": "Candida albicans", "value": 2.49, "unit": "%"},
      {"measurement": "Inhibition", "setting": "Cryptococcus neoformans", "value": -6.94, "unit": "%"}
    ]},
    {"smiles": "CC(C)c1ccc(N(Cc2cc(F)cc(F)c2)S(=O)(=O)c2cccn3cnnc23)cc1", "values": [
      {"measurement": "Inhibition", "setting": "Klebsiella pneumoniae", "value": 4.84, "unit": "%"},
      {"measurement": "Inhibition", "setting": "Candida albicans", "value": 0.58, "unit": "%"},
      {"measurement": "Inhibition", "setting": "Cryptococcus neoformans", "value": -6.06, "unit": "%"}
    ]},
    {"smiles": "CCCCN(CC)C(=O)CSc1nnc2c(=O)n(Cc3ccccc3F)ccn12", "values": [
      {"measurement": "Inhibition", "setting": "Klebsiella pneumoniae", "value": 7.9, "unit": "%"},
      {"measurement": "Inhibition", "setting": "Candida albicans", "value": 2.5, "unit": "%"},
      {"measurement": "Inhibition", "setting": "Cryptococcus neoformans", "value": -19.25, "unit": "%"}
    ]},
    {"smiles": "Cc1ccc(CN(c2ccc3c(c2)OCO3)S(=O)(=O)c2ccc3nnc(C)n3c2)cc1", "values": [
      {"measurement": "Inhibition", "setting": "Klebsiella pneumoniae", "value": 2.15, "unit": "%"},
      {"measurement": "Inhibition", "setting": "Candida albicans", "value": 2.45, "unit": "%"},
      {"measurement": "Inhibition", "setting": "Cryptococcus neoformans", "value": -2.21, "unit": "%"}
    ]},
    {"smiles": "Cc1ccccc1Oc1nccn2c(=O)n(CC(=O)Nc3ccc(C#N)cc3)nc12", "values": [
      {"measurement": "Inhibition", "setting": "Klebsiella pneumoniae", "value": 13.8, "unit": "%"},
      {"measurement": "Inhibition", "setting": "Candida albicans", "value": -1.85, "unit": "%"},
      {"measurement": "Inhibition", "setting": "Cryptococcus neoformans", "value": -9.67, "unit": "%"}
    ]},
    {"smiles": "CC(C)c1nnc2c(=O)n(CC(=O)Nc3cccc(Cl)c3)c3ccccc3n12", "values": [
      {"measurement": "Inhibition", "setting": "Klebsiella pneumoniae", "value": 4.29, "unit": "%"},
      {"measurement": "Inhibition", "setting": "Candida albicans", "value": 3.06, "unit": "%"},
      {"measurement": "Inhibition", "setting": "Cryptococcus neoformans", "value": -36.03, "unit": "%"}
    ]},
    {"smiles": "CCc1ccccc1NC(=O)Cn1nc2cc(C)nc(Nc3ccc(F)cc3)n2c1=O", "values": [
      {"measurement": "Inhibition", "setting": "Klebsiella pneumoniae", "value": 9.33, "unit": "%"},
      {"measurement": "Inhibition", "setting": "Candida albicans", "value": 29.91, "unit": "%"},
      {"measurement": "Inhibition", "setting": "Cryptococcus neoformans", "value": -17.34, "unit": "%"}
    ]},
    {"smiles": "COc1ccc(NC(=O)Cn2c(=O)c3nnc(C(C)C)n3c3ccccc32)cc1Cl", "values": [
      {"measurement": "Inhibition", "setting": "Klebsiella pneumoniae", "value": 7.18, "unit": "%"},
      {"measurement": "Inhibition", "setting": "Candida albicans", "value": 3.46, "unit": "%"},
      {"measurement": "Inhibition", "setting": "Cryptococcus neoformans", "value": -13.11, "unit": "%"}
    ]},
    {"smiles": "CCOC(=O)c1ccc(NC(=O)Cn2nc3ccc(Sc4cccc(F)c4)nn3c2=O)cc1", "values": [
      {"measurement": "Inhibition", "setting": "Klebsiella pneumoniae", "value": 10.14, "unit": "%"},
      {"measurement": "Inhibition", "setting": "Candida albicans", "value": 3.42, "unit": "%"},
      {"measurement": "Inhibition", "setting": "Cryptococcus neoformans", "value": -9.72, "unit": "%"}
    ]},
    {"smiles": "COc1ccc(-c2cc3c4nn(CC(=O)Nc5ccccc5)c(=O)n4ccn3n2)cc1", "values": [
      {"measurement": "Inhibition", "setting": "Klebsiella pneumoniae", "value": 8.66, "unit": "%"},
      {"measurement": "Inhibition", "setting": "Candida albicans", "value": 6.28, "unit": "%"},
      {"measurement": "Inhibition", "setting": "Cryptococcus neoformans", "value": -7.06, "unit": "%"}
    ]},
    {"smiles": "Cc1cccc(NC(=O)Cn2nc3ccc(-c4ccc(Cl)cc4)nn3c2=O)c1C", "values": [
      {"measurement": "Inhibition", "setting": "Klebsiella pneumoniae", "value": 8.72, "unit": "%"},
      {"measurement": "Inhibition", "setting": "Candida albicans", "value": 0.72, "unit": "%"},
      {"measurement": "Inhibition", "setting": "Cryptococcus neoformans", "value": -12.84, "unit": "%"}
    ]}
  ]
}
